This passage reports cytotoxicity call results from the antibiotic and cytotoxicity screens of Wong et al. (2023).

Hit rate of the full screen: of about 39,000 compounds, about 3,300 (8.5%) were called active. The sample as a whole holds a higher share of actives than the screen did.

For the assay, the system named is HepG2. Nature of the assay: cytotoxicity call (relative viability < 0.9). The conditions noted are these: 10 µM.
For the molecule `C[C@@H]1CCCCO[C@H](CN(C)S(=O)(=O)c2ccccc2)[C@@H](C)CN([C@@H](C)CO)C(=O)c2cc(NC(=O)Nc3cccc4ccccc34)ccc2O1`, the cytotoxicity call was “inactive”.

Turning to `Cc1cn(CCC#N)c2ccccc12`, the cytotoxicity call was “inactive”. Take `CNC(=O)[C@@H](c1ccccc1)N1CCc2cc(OC)c(OC)cc2[C@@H]1CCc1ccc(C(F)(F)F)cc1`: the cytotoxicity call was “inactive”. Next, `O=C(CCCCCCC(=O)Nc1ccc([C@H]2O[C@@H](CSc3ccccn3)C[C@H](c3ccccc3)O2)cc1)NO`: “inactive”. Next, `Cc1noc(C)c1S(=O)(=O)Nc1ccc2c(c1)C(=O)N([C@H](C)CO)C[C@H](C)[C@H](CN(C)C(=O)Nc1ccc(C(F)(F)F)cc1)OCCCC[C@@H](C)O2`: “inactive”; `O=C1c2ccccc2C(=O)c2c1ccc(O)c2O`: “inactive”. As for `OCc1ccc(O[C@@H]2O[C@H](CO)[C@@H](O)[C@H](O)[C@H]2O)cc1`, the cytotoxicity call was “inactive”.

Take `Cc1cnc(CNC(=O)c2c(=O)c3ccc(N4CCCN(C)CC4)nc3n3c2sc2ccccc23)cn1`: the cytotoxicity call is “inactive”. Next, `C[C@@H]1CN([C@H](C)CO)C(=O)c2cccc(NC(=O)Nc3ccc4c(c3)OCO4)c2O[C@@H]1CN(C)Cc1ccc(-c2ccccc2)cc1`: “inactive”; `C[C@@H]1CN([C@@H](C)CO)C(=O)Cc2cc(NC(=O)Nc3ccc(C(F)(F)F)cc3)ccc2O[C@H]1CN(C)Cc1ccc(C(F)(F)F)cc1`: “active”; `COc1ccc([Si](C)(C)[C@H]2[C@H](CCOC(=O)NCCCCCC(=O)NO)O[C@@]3(C(=O)N(Cc4ccccc4)c4ccc(I)cc43)[C@@H]2C)cc1`: “inactive”. `CC(OC1OCCN(C(C)c2nc(=O)[nH][nH]2)C1c1ccc(F)cc1)c1cc(C(F)(F)F)cc(C(F)(F)F)c1` (stereo not given): the cytotoxicity call is “active”. Next, `CN1C(=O)c2cc(NC(=O)Nc3ccccc3F)ccc2OC[C@@H]2O[C@H](CC(=O)NCc3ccc(-c4ccccc4)cc3)CC[C@@H]21`: “inactive”; `C[C@@H]1CCCCO[C@@H](CN(C)S(=O)(=O)c2cccs2)[C@H](C)CN([C@H](C)CO)C(=O)c2cc(NC(=O)NC3CCCCC3)ccc2O1`: “active”. In the case of `C[C@@H]1CN([C@H](C)CO)C(=O)Cc2cc(NC(=O)CCC(F)(F)F)ccc2O[C@H]1CN(C)S(=O)(=O)c1cccs1`, the cytotoxicity call is “inactive”.

With `COc1ccc([C@H]([C@H](Cc2ccccc2)OC(C)=O)N(C[C@@H](/C=C/c2ccccc2)CC(=O)N(C)C)[C@@H](Cc2ccccc2)C(OC)OC)cc1`, the cytotoxicity call was “active”. Next, `CCOc1cc2ncc(C#N)c(Nc3ccc(OCc4ccccn4)c(Cl)c3)c2cc1NC(=O)/C=C/CN(C)C`: “active”; `C[C@H]1CN([C@@H](C)CO)C(=O)Cc2cc(NC(=O)NC3CCCCC3)ccc2O[C@@H]1CN(C)Cc1ccc(C(=O)Nc2ccccc2N)cc1`: “inactive”; `C[C@@H]1CN([C@@H](C)CO)C(=O)c2c(c3ccccc3n2C)-c2ccccc2CO[C@H]1CN(C)CC1CCCCC1`: “inactive”. Next, `C[C@H](CO)N1C[C@H](C)[C@@H](CN(C)Cc2ccc(Oc3ccccc3)cc2)Oc2ccc(NC(=O)Nc3cccc4ccccc34)cc2CC1=O`: “active”; `C[C@H]1CN([C@@H](C)CO)C(=O)Cc2cc(NS(=O)(=O)c3ccccc3)ccc2O[C@H]1CN(C)Cc1ccc(Oc2ccccc2)cc1`: “inactive”.

Turning to `COc1ccc(NC(=O)Nc2ccc3c(c2)C(=O)N([C@@H](C)CO)C[C@H](C)[C@H](CN(C)S(=O)(=O)c2ccc(C)cc2)OCCCC[C@H](C)O3)cc1`, the cytotoxicity call was “active”. As for `O=C(NN=Cc1ccc([N+](=O)[O-])o1)c1ccc(O)cc1`, the cytotoxicity call was “active”. For `C[C@H](CO)N1C[C@H](C)[C@@H](CN(C)CC2CCCCC2)Oc2ccc(NS(=O)(=O)c3cn(C)cn3)cc2C1=O`, the cytotoxicity call is “inactive”.

On to `Cc1ccc(S(=O)(=O)N(C)C[C@H]2Oc3ccc(NC(=O)NC(C)C)cc3CC(=O)N([C@@H](C)CO)C[C@H]2C)cc1`, for which the cytotoxicity call was “inactive”. Next, `CC(C)NC(=O)Nc1cccc2c1O[C@H](CN(C)C(=O)NC1CCCCC1)[C@@H](C)CN([C@@H](C)CO)C2=O`: “inactive”; `Cc1noc(C)c1NC(=O)Nc1ccc2c(c1)C(=O)N([C@@H](C)CO)C[C@H](C)[C@H](CN(C)Cc1ccc(C(F)(F)F)cc1)O2`: “inactive”; `C[C@@H]1CCCCO[C@H](CN(C)CC2CCCCC2)[C@H](C)CN([C@H](C)CO)C(=O)c2cc(NS(=O)(=O)c3cccs3)ccc2O1`: “inactive”.
